Shown is part of a subset that was picked to be rich in hits.
Methyltransferases – Primary Screen for Target Class Profiling of Small Molecule Inhibitors of Methyltransferases; 3.9% of 25,000 active; purified enzyme, MTase-Glo SAH luminescence; stronger effect = lower value; calls only at 40 µM; call rule not given here
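Each enzyme was assayed with SAM and its substrate. SAH formation detected by MTase-Glo luminescence; single-point 40 uM screen[…].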
Active calls of the source: *; i = inactive; + = active, no number. % is set by controls: 0 for no effect and ±100 for the full control effect.

SMILES | Methyltransferases
COc1ccc(-c2nnc3n(Cc4ccc(F)cc4)c(=O)c4ccccc4n23)cc1 | i
COc1ccc2cc3n(c2c1)CC(C)(C(=O)NCC1CCCO1)N(Cc1ccccc1F)C3=O (configuration not stated) | i
c1ccc(CCCN2CC[C@H](c3nc4ccccc4s3)C2)cc1 | i
CCCn1nc(CNC(=O)Cc2ccc(F)cc2)c2ccccc21 | i
COc1ccc(CNc2nc3c(S(=O)(=O)c4ccccc4)nnn3c3ccccc23)cc1 | i
Cc1ccc(Cn2c(=O)c3ccccc3n3c(SCC(=O)Nc4ccccc4F)nnc23)cc1 | i
CC1(C)CC[C@]2(C(=O)O[C@@H]3O[C@H](CO)[C@@H](O)[C@H](O)[C@H]3O)CC[C@]3(C)C(=CCC4[C@@]5(C)C[C@@H](O)[C@H](O)[C@@](C)(CO)C5CC[C@]43C)C2[C@@H]1O (some centres not stated) | +
CCOC(=O)c1cc2n(n1)CC(C)(C(=O)NCc1ccccc1OC)N(c1ccc(OC)cc1)C2=O (configuration not stated) | i
Cc1ccccc1CN1C(=O)c2cc3sccc3n2CC1(C)C(=O)NC1CCCCC1 (configuration not stated) | i
CCC(C)NC(=O)c1ccc2c(=O)n(C3CC3)c3nn(CC(=O)NC(C)C)c(=O)n3c2c1 (configuration not stated) | i
CC1CCCC(NC(=O)C2(C)Cn3c(cc4sccc43)C(=O)N2CCc2ccc(Cl)cc2)C1C (configuration not stated) | i
CC1=CC(=O)C(=C(C)C)CC2C(C)(O)CCC12O (configuration not stated) | +
O=C(c1ccc2c(=O)nc3c(-c4ccc(F)cc4)n[nH]n3c2c1)N1CCN(c2ccccn2)CC1 | i
CCCCN1C(=O)c2ccc(-c3ccco3)n2CC1(C)C(=O)NC1CCCC1 (configuration not stated) | i
O=c1c2ccccc2n2c(SCc3ccc(F)cc3)nnc2n1Cc1ccccc1 | i
COCCCNC(=O)Cn1ccc2cc(S(=O)(=O)N3CCCCC3)ccc21 | i
CC1(C)O[C@@]2(C)CC[C@@H]1C[C@@H]2OC1OC(CO)C(O)C(O)C1O (some centres not stated) | +
CCC1CCCCN1CCCNC(=O)CCn1ccc2cc(S(=O)(=O)N3CCCCC3)ccc21 (configuration not stated) | i
CC(=O)N(C)C1(c2ccccc2)CCN(CCC[C@]2(c3ccc(Cl)c(Cl)c3)CCCN(C(=O)c3ccccc3)C2)CC1 | +
COc1cc2ncnc(Nc3ccc(O)cc3)c2cc1OC | i
CC1(C)CCC(c2ccc(Cl)cc2)=C(CN2CCN(c3ccc(C(=O)NS(=O)(=O)c4ccc(N[C@H](CCN5CCOCC5)CSc5ccccc5)c(S(=O)(=O)C(F)(F)F)c4)cc3)CC2)C1 | +
CC1CCC(NC(=O)C2(C)Cn3c(ccc3-c3ccco3)C(=O)N2Cc2cccnc2)CC1 (configuration not stated) | i
CC1(C(=O)NC2CCCCCC2)Cn2c(cc3occc32)C(=O)N1Cc1ccccc1Br (configuration not stated) | i
O=C(O)Cc1ccc2oc(-c3ccc(NC(=O)/C=C/c4ccc(Br)cc4)c(F)c3)nc2c1 | i
CCc1cc2c(cc3n2CC(C)(C(=O)NC2CCC(C)CC2)N(c2ccccc2C)C3=O)s1 (configuration not stated) | i
SMILES | Methyltransferases
CC1(C)CC[C@]2(C(=O)O[C@@H]3O[C@H](CO)[C@@H](O)[C@H](O)[C@H]3O)CC[C@]3(C)C(=CCC4[C@@]5(C)C[C@@H](O)[C@H](O)[C@@](C)(CO)C5[C@H](O)C[C@]43C)C2[C@@H]1O (some centres not stated) | +
CC1(C(=O)NC2CCCCC2)Cn2c(cc3occc32)C(=O)N1CCCc1ccccc1 (configuration not stated) | i
Cc1nc(CCNC(=O)c2cnc(-c3cccnc3)nc2)cc(=O)[nH]1 | i
CN(C(=O)Cn1nc2n(C)c(=O)c3ccc(C(=O)NC4CCCCC4)cc3n2c1=O)c1ccccc1 | i
CCC(C)NC(=O)c1ccc2c(=O)n(C)c3nnc(SCC(=O)Nc4cccc(F)c4)n3c2c1 (configuration not stated) | i
CNCCN(C)Cc1cn[nH]c1-c1ccc(OC2CC(OCCC3CCOCC3)C2)cc1 (configuration not stated) | +
O=c1cc(N2CCOCC2)oc2c(NCC3CCOCC3)nccc12 | i
Cc1ccc(-c2nnc3n(CCc4ccccc4)c(=O)c4ccccc4n23)cc1 | i
Cc1cccc2c1cnn2C(=O)CCC(=O)N1CCN(c2ccccn2)CC1 | i
CCN1CCC[C@H]1CNC(=O)c1c(O)c(Cl)cc(Cl)c1OC | i
COc1ccc(CN2C(=O)c3cc4ccccc4n3CC2(C)C(=O)NCCCOC(C)C)cc1 (configuration not stated) | i
CC1CCN(S(=O)(=O)c2cccc3c2C(=O)c2ccccc2C3=O)CC1 | i
O=C(Nc1cccc(Cl)c1)N1Cc2c(sc3c2CCCC3)-n2cccc2C1c1ccccc1 (configuration not stated) | i
C=Cc1cc(O)cc2nc(-c3ccc(O)c(F)c3)oc12 | +
CC(C)OCCCn1c(=O)c2cc(Cl)ccc2n2c(SCc3ccccc3)nnc12 | i
Cc1cccc(NC(=O)CSc2nnc3n(CCC(C)C)c(=O)c4ccccc4n23)c1 | i
O=C(O)c1cc(-c2cccc(CO)c2)cc(S(=O)(=O)NC2CCCC2)c1 | i
CCOc1ccc(NC(=O)Cn2c(=O)oc3cc(S(=O)(=O)N4CCCC4)ccc32)cc1 | i
CCc1ccccc1NC(=O)Cn1nc2n(C)c(=O)c3ccc(C(=O)NC4CCCCC4)cc3n2c1=O | i
Cc1ccc(N2C(=O)c3ccc(-c4ccco4)n3CC2(C)C(=O)NCc2ccc(Cl)cc2)cc1C (configuration not stated) | i
COc1ccc(CNC(=O)C2(C)Cn3cnc(C(=O)NCc4ccc(F)cc4)c3C(=O)N2C2CC2)cc1 (configuration not stated) | i
CCOc1ccc(N2C(=O)c3cc(C(C)(C)C)nn3CC2(C)C(=O)NC2CCCCC2)cc1 (configuration not stated) | i
Cc1ccc(C)c(N2CCN(S(=O)(=O)c3cc4c(cc3C)n(C)c(=O)n4C)CC2)c1 | i
CN(C)CCC[C@]1(c2ccc(F)cc2)OCc2cc(C#N)ccc21 | +
COc1ccc(Cl)cc1NC(=O)Cn1c(=O)oc2cc(S(=O)(=O)N3CCCC3)ccc21 | i
SMILES | Methyltransferases
CCc1ccc(/C=C2/SC(=S)NC2=O)cc1 | +
CC1(C(=O)NC2CCCCC2)Cn2c(ccc2-c2ccccc2)C(=O)N1Cc1ccc2c(c1)OCO2 (configuration not stated) | i
CC(=O)c1c(O)cc(O[C@@H]2O[C@H](CO)[C@@H](O)[C@H](O)[C@H]2O)cc1O | i
O=C(O)c1cccnc1Nc1cccc(C(F)(F)F)c1 | i
COc1cccc(S(=O)(=O)N2CCC(OCCOc3ccccc3)CC2)c1 | i
Cc1ccc(NC(=O)c2ccc(CN3CCNCC3)cc2)cc1Nc1nccc(-c2cccnc2)n1 | i

High-throughput results from PubChem BioAssay.
